Experiments:
Type in all cases: functional
[1] = target: Solute carrier family 2, facilitated glucose transporter member 1 (Homo sapiens) (UniProt P11166); assay: ST_JUDE_LEISH: Cytotoxicity at 2uM final concentration against transgenic Leishmania Mexicana promastigotes LmGLUT1 that are glucose transport deficient and complemented with the human glucose transporter GLUT1. Activity is measured by DNA content using SYBR green in vitro
[2] = target: Hexose transporter 1 (Plasmodium falciparum) (UniProt O97467); assay: ST_JUDE_LEISH: Cytotoxicity at 2uM final concentration against transgenic Leishmania Mexicana promastigotes LmPfHT that are glucose transport deficient and complemented with the Plasmodium falciparum hexose transporter. Activity is measured by DNA content using SYBR green in vitro
[3] = target: Glucose transporter (Leishmania mexicana) (UniProt O61059); assay: ST_JUDE_LEISH: Cytotoxicity at 2uM final concentration against transgenic Leishmania Mexicana promastigotes LmGT2 that are glucose transport deficient and complemented with the L. Mexicana glucose transporter 2. Activity is measured by DNA content using SYBR green in vitro

Sequence of Solute carrier family 2, facilitated glucose transporter member 1 (Homo sapiens) (P11166 whole entry): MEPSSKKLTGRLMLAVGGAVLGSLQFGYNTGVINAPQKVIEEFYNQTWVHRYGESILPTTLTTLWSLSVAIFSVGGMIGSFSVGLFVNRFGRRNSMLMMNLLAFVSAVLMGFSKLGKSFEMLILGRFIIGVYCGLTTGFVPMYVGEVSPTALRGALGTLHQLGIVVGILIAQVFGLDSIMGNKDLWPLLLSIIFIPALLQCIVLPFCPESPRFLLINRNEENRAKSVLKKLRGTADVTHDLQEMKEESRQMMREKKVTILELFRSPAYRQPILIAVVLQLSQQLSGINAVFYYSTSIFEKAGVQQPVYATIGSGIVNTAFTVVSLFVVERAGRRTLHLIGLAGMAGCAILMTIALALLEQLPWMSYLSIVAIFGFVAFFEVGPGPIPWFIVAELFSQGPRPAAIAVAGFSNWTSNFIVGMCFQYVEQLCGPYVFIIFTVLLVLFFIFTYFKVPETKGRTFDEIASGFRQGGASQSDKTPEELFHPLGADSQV

SMILES	inhibition [1]	inhibition [2]	inhibition [3]
COc1cc(C2Nc3ccc4ccccc4c3C3=C2C(=O)CC(C)(C)C3)ccc1Oc1ccc([N+](=O)[O-])cc1C#N (configuration not stated)	4.18%	4.07%	-0.66%
N#Cc1ccc2c(c1)CCN(CCC1CCC(NC(=O)c3cc4ccc(Cl)cc4[nH]3)CC1)C2 (configuration not stated)	1.73%	-0.22%	-0.76%
Cc1nc(C)c(CC(=O)Nc2cccc(-c3cccc(-c4nc5cc(C(F)(F)F)ccc5[nH]4)c3)c2)s1	2.61%	2.61%	1.2%
Cc1nc2nc(N)nc(N)c2c(C)c1Cc1ccccc1Br	7.5%	14.9%	6.78%
CC(=O)N1N=C(c2ccccc2)Sc2c1nc(-c1ccc(Cl)cc1)n2C(C)=O	1.37%	1.41%	3.09%
CN1CCN(Cc2cccc(-c3ccc4c(Nc5cc(O)c(Cl)cc5F)ccnc4c3)c2)CC1	2.16%	6.74%	13%
O=C(/C=C/c1ccc(Cl)c(Cl)c1)NCCCCCN1CCCC(CNS(=O)(=O)c2cccc(C(F)(F)F)c2)C1 (configuration not stated)	-0.87%	-0.18%	-1.57%
Cc1cc(C(F)(F)F)n2nc(C(=O)N(Cc3cncn3Cc3cccc(F)c3)CC3CC3)cc2n1	-0.1%	-0.07%	2.14%
COc1ccc2[nH]ccc(=NN=Cc3ccccc3)c2c1	13.5%	9.86%	5.06%
O=C(NCc1ccc(Cl)c(Cl)c1)c1ccc(-c2nc3ccc(F)cc3[nH]2)cc1	12.4%	11.1%	11.6%
COc1ccc(CCNCC(O)COc2nccc3c(S(=O)(=O)N4CCCNCC4)cccc23)cc1OC (configuration not stated)	-1.57%	-1.2%	-2.89%
COc1cc(OC)cc(-c2nn(-c3ccc([N+](=O)[O-])cc3C#N)c(=S)n2Cc2ccco2)c1	0.03%	-1.55%	4.15%
CS(=O)(=O)c1ccc(OCCCN(Cc2ccccc2C(F)(F)F)c2ccc(C#N)c(C(F)(F)F)c2)cc1	1.51%	3.33%	0.65%
Cc1cccc(C(=O)NCCCN2CCC(NC(=O)/C=C/c3ccc(Cl)c(Cl)c3)CC2)c1	1.05%	0.15%	2.02%

Reference: ChEMBL document CHEMBL3433997, “St. Jude Leishmania screening dataset” (2016)
